Screening results from PubChem BioAssay.
GLP-1R inv ag – acts as inverse agonist at human GLP-1 receptor; Potency, µM (series often up to 38.3 µM), without a hit: at the top dose activity change, negative = inhibition, hits mostly inhibitors; AID 624417; P43220; 1.6% of 410,000 active; HEK293 GLP-1R CRE-luciferase, luminescence, 24 h; GLP-1R form is constitutively active; also: % is scaled to controls: 0 for no effect and ±100 for the full control effect; nearly all actives have a fitted effect of over 55% in size
Target sequence (P43220 whole entry, looked up): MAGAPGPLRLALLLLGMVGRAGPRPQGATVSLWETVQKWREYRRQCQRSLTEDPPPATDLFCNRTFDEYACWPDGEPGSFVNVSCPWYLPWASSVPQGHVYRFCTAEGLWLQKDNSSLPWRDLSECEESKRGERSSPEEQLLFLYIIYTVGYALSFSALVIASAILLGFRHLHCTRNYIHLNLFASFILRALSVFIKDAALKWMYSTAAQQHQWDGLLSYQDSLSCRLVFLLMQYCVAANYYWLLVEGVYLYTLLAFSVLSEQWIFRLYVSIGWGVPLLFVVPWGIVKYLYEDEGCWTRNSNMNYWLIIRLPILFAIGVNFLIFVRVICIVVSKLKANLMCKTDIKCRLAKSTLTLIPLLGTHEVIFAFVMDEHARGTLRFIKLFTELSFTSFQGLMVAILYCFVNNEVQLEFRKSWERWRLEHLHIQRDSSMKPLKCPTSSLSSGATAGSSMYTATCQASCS
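qHTS in 1536-well format: reporter HEK293 cells expressing constitutive GLP-1R activity in DMEM + 10% Nu serum, 24 hr with compounds at 37 deg C, luminescence read after 12 min with detection reagent.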
PTHR1 agonist – agonists of human PTHR1 parathyroid hormone receptor; Potency, µM (doses to about 115 µM), without a hit: top-dose activation, actives largely listed as activators; AID 743266; 0.075% of 410,000 active; HEK293 GP2 PTHR1 cells, GloSensor cAMP luminescence, 1 h; Q03431; also: nearly all actives have a fitted effect of over 55% in size
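HEK-293-derived GP2 cells expressing PTHR1 and a GloSensor cAMP reporter, 3,000/well, plated overnight, given luciferin plus IBMX (each 0.5 mM as added) for 1 h at 37 °C, then compound for 1 h at 37 °C. Luminescence was read after 15 min at room temperature.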
GLP1R ag – GLP-1 receptor (human) agonism; HEK293 GLP-1R CRE-luciferase, luminescence, 4-6 h; cells express a hypersensitive GLP-1R form; AID 624172; 0.007% of 380,000 active; Potency, µM (highest dose often 45.6 µM), inactives show at the top dose activation, actives largely listed as activators; also: % of control where 0% means no effect
GLP1R cytotox – cytotoxic in the GLP-1 receptor inverse agonist counter-screen; HEK293 cAMP-luciferase reporter cells, luminescence, 24 h; Potency, µM (titrated, usually from 38.3 µM), inactives show at the top dose activity change, negative = inhibition, usual class: inhibitors; 0.13% of 410,000 active;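 also: loss of luciferase light is scored as toxicity; % is scaled to controls: 0 for no effect and ±100 for the full control effect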
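A 23 nL compound transfer followed 12 hours of cell culture at 37 deg C; exposure then lasted 24 hr. Luciferase assay detection reagent was dispensed and plates read for luminescence after a 12 min room-temperature wait.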
The depositor's hits bear a star; [ ] = remark or other dose. Shown are actives, neighbours in structure and some others; about 1.7% of the full set was active somewhere. Calls follow the shape of the dose curve; as a rule, active = well fitted curve in the direction sought with a large enough effect; inconclusive = small, poorly fitted or top-dose-only effect, or another doubt; inactive = no such curve, though single readings can be large; an effect the other way counts as inactive or inconclusive. Potency is read from the fitted curve at half-maximal effect.

For O=C(C(Cc1ccccc1)N1C(=O)c2ccccc2C1=O)N1c2ccccc2CCc2ccccc21 (configuration not stated) the results were GLP-1R inv ag 13µM*, PTHR1 agonist inactive, GLP1R ag -1% and GLP1R cytotox 6%.
Cc1ccn2c(NC3CCCCC3)c(-c3cccc(SC4CCCCC4)c3)nc2c1 was read as GLP-1R inv ag inconclusive, PTHR1 agonist -46%, GLP1R ag 4% and GLP1R cytotox -20%.
Screening CCN(CC)S(=O)(=O)c1ccc2oc(C(=O)NCc3ccc(F)cc3)c(C)c2c1 returned GLP-1R inv ag 3.5µM*, PTHR1 agonist -58%[57.5 µM], GLP1R ag 11% and GLP1R cytotox -2%.
Screening CCN(CC)CCNC(=O)c1ccc(NC(=O)c2ccc(S(=O)(=O)N3CCCCCC3)cc2)cc1 returned GLP-1R inv ag inconclusive, PTHR1 agonist -14%, GLP1R ag 6% and GLP1R cytotox inconclusive.
CCOC(=O)C1=C(CNCc2ccccc2Cl)NC(=O)NC1c1cccc([N+](=O)[O-])c1 (configuration not stated) was read as GLP-1R inv ag inconclusive, PTHR1 agonist -41%, GLP1R ag 13% and GLP1R cytotox -5%.
For CCn1c(SCC(=O)N2CCCc3ccccc32)nnc1-c1c[nH]c2ccccc12 the results were GLP-1R inv ag 2.5µM*, PTHR1 agonist -35%[57.5 µM], GLP1R ag -4% and GLP1R cytotox -21%.
COc1ccc(-c2csc3ncnc(Oc4cccc5ccc(C)nc45)c23)cc1 was read as GLP-1R inv ag 10µM*, PTHR1 agonist -16%, GLP1R ag -2% and GLP1R cytotox -5%.
CO[C@]12C[C@@H](COC(=O)c3cncc(Br)c3)CN(C)[C@@H]1Cc1cn(C)c3cccc2c13 was read as GLP1R ag 5%.
`Cc1nn(-c2ccc(F)cc2)c(Cl)c1C(=O)OC(C)C(=O)N(C)C1CCCCC1` (configuration not stated) gave GLP-1R inv ag 5µM*, PTHR1 agonist -8%, GLP1R ag -5% and GLP1R cytotox -7%.
Cn1cc(/C=N/Nc2ccccc2)c2ccccc21 was read as GLP-1R inv ag 11µM*, PTHR1 agonist inactive, GLP1R ag -4% and GLP1R cytotox -37%.
For COC(=O)c1c(NC(=O)CSc2nnnn2-c2ccccc2)sc2c1CCC(C(C)(C)C)C2 (configuration not stated) the results were GLP-1R inv ag 5.6µM*, PTHR1 agonist inactive, GLP1R ag 0% and GLP1R cytotox 0%.
COc1ccccc1NC(=O)Cc1csc(NC(=S)Nc2ccc(C)cc2)n1 was read as GLP-1R inv ag -15%, PTHR1 agonist inactive, GLP1R ag 1% and GLP1R cytotox 3.2µM*.
Screening Clc1cccc(-c2nc(NCCN3CCOCC3)c3ccccc3n2)c1 returned GLP-1R inv ag 7.1µM*, PTHR1 agonist -7%, GLP1R ag 17% and GLP1R cytotox -19%.
Screening COC(=O)c1ccc(CNC(=O)C2CCC(=O)N(CCc3ccccc3)C2)cc1 (configuration not stated) returned GLP-1R inv ag 7%, PTHR1 agonist inactive, GLP1R ag -2% and GLP1R cytotox -5%.
`Cn1cnnc1Sc1ccc(C(F)(F)F)cc1[N+](=O)[O-]` gave GLP-1R inv ag 6.3µM*, PTHR1 agonist inactive, GLP1R ag 1% and GLP1R cytotox 1%.
Screening Cc1ccc(-n2c(SCC(=O)Nc3ccc4c(c3)OCO4)nc3c([nH]c4ccccc43)c2=O)cc1 returned GLP-1R inv ag 11%, PTHR1 agonist inactive and GLP1R cytotox -11%.
For OCCCc1nc2ccccc2n1CCc1ccccc1 the results were GLP-1R inv ag 0%, PTHR1 agonist inactive, GLP1R ag 6% and GLP1R cytotox -42%.
`COc1ccc(NC(=O)CCOc2ccc(C)cc2)cc1S(=O)(=O)N1CCCCC1` gave GLP-1R inv ag 7.1µM*, PTHR1 agonist -93%, GLP1R ag -4% and GLP1R cytotox -27%.
Screening CCOc1cccc(-c2cc(C(=O)N3N=C(C)CC3(O)C(F)F)c3ccccc3n2)c1 (configuration not stated) returned GLP-1R inv ag 11µM*, PTHR1 agonist inactive, GLP1R ag 11% and GLP1R cytotox 6%.
`COc1ccc(CCc2ccc3ccccc3n2)cc1` gave GLP-1R inv ag 10µM*, PTHR1 agonist -29%, GLP1R ag 23% and GLP1R cytotox -7%.
CC(C)OC(=O)c1ccc(NC(=O)c2cccc(-n3cnnn3)c2)cc1 was read as GLP-1R inv ag 7.1µM*, PTHR1 agonist -34%, GLP1R ag 8% and GLP1R cytotox -24%.
`Cc1cccc(-n2ncc3c(NC4CCCCC4)ncnc32)c1` gave GLP-1R inv ag inconclusive, PTHR1 agonist -44%, GLP1R ag 6% and GLP1R cytotox -8%.
Screening O=C(NC12CC3CC(CC(C3)C1)C2)c1ccccc1O returned GLP-1R inv ag 5.6µM*, PTHR1 agonist -9%[57.5 µM], GLP1R ag 3% and GLP1R cytotox -16%.
For Clc1ccc(-c2nc(NCCCN3CCOCC3)c3ccccc3n2)cc1 the results were GLP-1R inv ag inconclusive, PTHR1 agonist inactive, GLP1R ag 18% and GLP1R cytotox inconclusive.
CCOC(=O)c1c(NC(=O)/C=C/c2ccc(C(C)C)cc2)sc2c1CCC2 was read as GLP-1R inv ag -3%, PTHR1 agonist -3% and GLP1R cytotox 8%.
Screening O=C(c1cc(C2CC2)nn1-c1ccccc1)N1CCN(S(=O)(=O)c2cccc(F)c2)CC1 returned GLP-1R inv ag inconclusive, PTHR1 agonist -13%, GLP1R ag 4% and GLP1R cytotox 0%.
O=C(Nc1ccc(-c2cc(C(F)(F)F)nn2-c2ccccc2)cc1)c1cccc(F)c1 was read as GLP-1R inv ag inconclusive, PTHR1 agonist -18% and GLP1R cytotox -20%.
For COc1ccc(N2CCN(C(=O)CCc3ccc(S(=O)(=O)NC(C)C)cc3)CC2)cc1 the results were GLP-1R inv ag 8%, PTHR1 agonist -4%[57.5 µM], GLP1R ag -5% and GLP1R cytotox -2%.
